# Measured values from the supplement of paper PMC6555819.
# Key:
# Assay in all cases: PBM binding z-score (relative to random genomic background probes); higher = stronger binding; sequences stand for … in GC…GCGATTGACAGCGTAGAATGAAGG
# [1] = tested on: RARb homodimer (NR concentration 270 nM)
# In short: (§1)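 Scanned fluorescence from custom Agilent 4×180K protein-binding microarrays was regression-normalized. Binding z-scores use random background probes as reference. Ligand-free nuclear receptor dimers were incubated on the arrays for 1 h and detected with antibodies against each partner (one per run).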
# [2] = tested on: RARg:RXRa (NR concentration 270 nM, RXRa partner concentration 90 nM)
# In short: as §1
# [3] = tested on: RARg homodimer (NR concentration 270 nM)
# In short: as §1
# [4] = tested on: RXRa DBDmut IVT, anti-RXR (DBD mutation: RXRa K156A/R161A, NR concentration 90 nM)
# In short: as §1
# [5] = tested on: RXRa homodimer (NR concentration 180 nM)
# In short: as §1
# [6] = tested on: THRa:RXRa (NR concentration 90 nM, RXRa partner concentration 90 nM)
# In short: as §1
# [7] = tested on: THRa homodimer (NR concentration 90 nM)
# In short: as §1
# [8] = tested on: VDR:RXRa (NR concentration 270 nM, RXRa partner concentration 90 nM)
# In short: as §1
# [9] = tested on: VDR homodimer (NR concentration 270 nM)
# In short: as §1
Sequence,PBM binding z-score [1],PBM binding z-score [2],PBM binding z-score [3],PBM binding z-score [4],PBM binding z-score [5],PBM binding z-score [6],PBM binding z-score [7],PBM binding z-score [8],PBM binding z-score [9]
CCAAGTTGGTCAAGGTCACACACGCTATAGGTAC,4.47,5.04,5.36,2.86,5.31,4.06,4.34,4.79,4.56
TCATATAGGTAAAAGATGAAAGTCGGTGTGGTAA,-0.433,0.301,0.223,1.73,0.923,0.0309,0.103,0.912,-0.0575
TGAATGAGGTTATAAGATCACGGAACGTTGCAAA,0.253,2.04,1.23,0.931,2.7,2.08,0.188,1.53,0.468
TCTCGTTGGTCAAAGGTCACACACTCGAAATGCG,5.23,7.05,6.09,1.99,8.17,4.2,2.63,5.25,2.94
AATCCAGGGTCATCGTAGGCCAGAGTACGCACAG,3.82,5.9,5.22,3.32,6.77,4.55,1.86,5.32,4.06
AGAATGAGGTGACCAAAGATCAGGGAAACGCTTG,0.672,1.06,1.01,-0.266,1.51,2.53,0.878,0.0943,-0.347
CGACAAAGTTCAACTAAGGTAACGTAAAGCACGC,4.21,5.63,6.69,4.18,4.41,5.06,1.57,4.67,3.79
TGTCAAAGTTCAAAGGTAACATAAGTATCCACAC,3.83,6.56,6.03,4.43,6.86,3.53,0.27,5.14,4.17
TCTTGTAGATCAAGCAGCTTAAGAAAGCCTGAGT,-0.672,-0.336,-0.59,0.402,-0.293,-0.48,-0.676,0.0668,-0.394
TCATACAGGTAAATGCTAGGTGAAAGTCCGATCT,0.654,0.462,0.278,1.48,0.593,1.47,0.878,0.69,0.146
AGAACGAGGGCACGCTTAGTTGATAGCAGAGTAG,1.38,1.76,2.33,2.1,1.42,1.94,0.257,1.19,0.561
ATATGTAGGTTAGCTGGGGTCATTGAGACTAGGC,3.66,4.03,2.91,1.82,5.63,4.83,3.21,5.95,5.12
ATCTCTAGGTAAAGATAGTTAAGTGAATGCAAAT,-0.639,0.108,0.448,-0.348,-0.199,0.104,-0.211,0.487,-0.177
GGAACGAGGGCAAGTTGATAGTAGAGTTTGATGG,1.75,1.54,2.17,2.51,0.814,1.36,0.454,1.34,2.31
TCTTGTAGATCAAAGGCTAAGAAAGCCGAAGCCT,-0.521,-0.216,-0.29,0.467,0.315,-0.446,-0.464,-0.203,-0.345
TCGAGTAGGTTACCAATGGGGCAGTCAGCTTTCT,0.628,1.29,0.257,0.0356,0.404,-0.0981,-1.12,-0.0931,-1.05
AGTCAAAGTTCACTAGGTGACGTAAGATTCAGCT,4,5.11,5.68,4.42,3.96,2.33,0.0713,4.03,3.73
CGTACTGGGCCATTCAGAGGTCATTGATCATATG,4.23,4.62,3.63,1.64,3.95,3.33,1.54,4.27,3.81
